Paper PMC7862700, “An all-to-all approach to the identification of sequence-specific readers for epigenetic DNA modifications on cytosine”

biological target: T1, ELF5 (Homo sapiens, UniProt Q9UKW6-2 1-255); experiment: DAPPL (digital affinity profiling via proximity ligation, sequencing); 10 mM Tris-HCl pH 7.5, 50 mM NaCl, 1 mM DTT, 4% glycerol, room temperature, 30 min; GST-TFs on glutathione beads, 16-mer random dsDNA library, 0.1% formaldehyde crosslink after washing; high values mean tight binding; settings: protein: recombinant; tags: N-terminal GST; dsDNA, one strand shown
T1 sequence: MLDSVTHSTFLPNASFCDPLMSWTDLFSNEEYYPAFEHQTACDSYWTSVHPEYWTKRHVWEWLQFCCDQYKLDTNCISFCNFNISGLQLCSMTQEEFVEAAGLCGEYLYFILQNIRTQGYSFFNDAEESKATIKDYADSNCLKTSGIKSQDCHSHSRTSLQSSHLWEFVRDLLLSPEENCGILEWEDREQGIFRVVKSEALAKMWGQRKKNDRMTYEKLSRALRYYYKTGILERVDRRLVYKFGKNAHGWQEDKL
Summary of the method: (§1)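 Binding signal is given per hexamer as its read frequency for a factor divided by its frequency in the tag-only sample. GST-fused human transcription factors were expressed in yeast, captured on glutathione beads, barcoded with DNA and pooled with that sample, then incubated with 200 nmole of a 16-mer random double-stranded DNA library in Tris/NaCl/DTT/glycerol buffer for 30 min at room temperature. The pools were then washed, crosslinked, proximity-ligated, amplified by PCR and sequenced on an Illumina NextSeq500.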

| Sequence | binding signal |
| --- | --- |
| TTCCGT | 2.76 fold enrichment (6-mer frequency, TF over GST control) |
| GTGCTC | 1.22 fold enrichment (6-mer frequency, TF over GST control) |
| GTCTTC | 1.72 fold enrichment (6-mer frequency, TF over GST control) |
| GCAACT | 1.18 fold enrichment (6-mer frequency, TF over GST control) |
| GTTCCC | 1.48 fold enrichment (6-mer frequency, TF over GST control) |
| TCTGTC | 1.16 fold enrichment (6-mer frequency, TF over GST control) |
| TGGCAC | 1.05 fold enrichment (6-mer frequency, TF over GST control) |
| AACACG | 1.22 fold enrichment (6-mer frequency, TF over GST control) |
| GAAGTT | 2 fold enrichment (6-mer frequency, TF over GST control) |
| ACCTCG | 1.06 fold enrichment (6-mer frequency, TF over GST control) |
| CCGGCA | 1.51 fold enrichment (6-mer frequency, TF over GST control) |
| ACCGTC | 1.08 fold enrichment (6-mer frequency, TF over GST control) |
| TGCCTG | 1.27 fold enrichment (6-mer frequency, TF over GST control) |
| ATGTGC | 1.09 fold enrichment (6-mer frequency, TF over GST control) |
| CCTGCA | 1.3 fold enrichment (6-mer frequency, TF over GST control) |
| CAGGAA | 2.12 fold enrichment (6-mer frequency, TF over GST control) |
| TGCCCC | 1.18 fold enrichment (6-mer frequency, TF over GST control) |
| TAGGAA | 1.29 fold enrichment (6-mer frequency, TF over GST control) |
| TGTCTC | 1.26 fold enrichment (6-mer frequency, TF over GST control) |
| GTTTGA | 1.17 fold enrichment (6-mer frequency, TF over GST control) |

biological target: T2, ETV3 (Homo sapiens, UniProt P41162-2 1-143); experiment: as above; settings: protein: recombinant; tags: N-terminal GST; dsDNA, one strand shown
T2 sequence: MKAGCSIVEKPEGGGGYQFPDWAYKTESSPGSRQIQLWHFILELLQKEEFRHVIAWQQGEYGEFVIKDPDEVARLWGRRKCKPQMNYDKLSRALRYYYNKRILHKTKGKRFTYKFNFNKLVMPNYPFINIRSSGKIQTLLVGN
Summary of the method: as §1

| Sequence | binding signal |
| --- | --- |
| CGTACA | 1.14 fold enrichment (6-mer frequency, TF over GST control) |
| ACTGCG | 1.25 fold enrichment (6-mer frequency, TF over GST control) |
| AGATGC | 1.06 fold enrichment (6-mer frequency, TF over GST control) |
| GTTCAA | 1.15 fold enrichment (6-mer frequency, TF over GST control) |
| TGACAT | 1.26 fold enrichment (6-mer frequency, TF over GST control) |
| CCGGAA | 6.2 fold enrichment (6-mer frequency, TF over GST control) |
| GTCTCT | 1.27 fold enrichment (6-mer frequency, TF over GST control) |
| CGACAT | 1.37 fold enrichment (6-mer frequency, TF over GST control) |
| AACGAC | 1.11 fold enrichment (6-mer frequency, TF over GST control) |
| GACCTG | 1.17 fold enrichment (6-mer frequency, TF over GST control) |
| CGACCA | 1.2 fold enrichment (6-mer frequency, TF over GST control) |
| GGAACT | 1.93 fold enrichment (6-mer frequency, TF over GST control) |
| ACTCAC | 1.15 fold enrichment (6-mer frequency, TF over GST control) |
| GTACAT | 1.34 fold enrichment (6-mer frequency, TF over GST control) |
| ATGTGG | 1.19 fold enrichment (6-mer frequency, TF over GST control) |
| GAACCC | 1.07 fold enrichment (6-mer frequency, TF over GST control) |
| GGAAAA | 1.31 fold enrichment (6-mer frequency, TF over GST control) |
| ATGTAC | 1.19 fold enrichment (6-mer frequency, TF over GST control) |
| ATGGAC | 1.2 fold enrichment (6-mer frequency, TF over GST control) |
| TTCCGT | 2.16 fold enrichment (6-mer frequency, TF over GST control) |

| Sequence | binding signal |
| --- | --- |
| GTGCTC | 1.25 fold enrichment (6-mer frequency, TF over GST control) |
| GTCTTC | 1.4 fold enrichment (6-mer frequency, TF over GST control) |
| GCAACT | 1.16 fold enrichment (6-mer frequency, TF over GST control) |
| GTTCCC | 1.31 fold enrichment (6-mer frequency, TF over GST control) |
| TCTGTC | 1.05 fold enrichment (6-mer frequency, TF over GST control) |
| TGGCAC | 1.19 fold enrichment (6-mer frequency, TF over GST control) |
| AACACG | 1.3 fold enrichment (6-mer frequency, TF over GST control) |
| GAAGTT | 1.7 fold enrichment (6-mer frequency, TF over GST control) |
| ACCTCG | 1.1 fold enrichment (6-mer frequency, TF over GST control) |
| CCGGCA | 1.45 fold enrichment (6-mer frequency, TF over GST control) |
| ACCGTC | 1.2 fold enrichment (6-mer frequency, TF over GST control) |
| TGCCTG | 1.31 fold enrichment (6-mer frequency, TF over GST control) |
| ATGTGC | 1.15 fold enrichment (6-mer frequency, TF over GST control) |
| CCTGCA | 1.22 fold enrichment (6-mer frequency, TF over GST control) |
| CAGGAA | 1.72 fold enrichment (6-mer frequency, TF over GST control) |
| TGCCCC | 1.3 fold enrichment (6-mer frequency, TF over GST control) |
| TAGGAA | 1.22 fold enrichment (6-mer frequency, TF over GST control) |
| TGTCTC | 1.21 fold enrichment (6-mer frequency, TF over GST control) |
| GTTTGA | 1.24 fold enrichment (6-mer frequency, TF over GST control) |
